From PubChem BioAssay (NCATS) come the findings set out here.

Results filed as inconclusive are left out. A number with no mark means an inactive call. The source made the active and inactive calls. Calls follow the shape of the dose curve; as a rule, active = well fitted inhibition curve with a large enough effect; inconclusive = small, poorly fitted or top-dose-only effect; inactive = flat fitted curve, though single readings scatter.

A short description of assay [1]: qHTS profiling for inhibitors of Plasmodium falciparum proliferation (AID 504749). Also: nearly all actives have a fitted effect of over 60% in size.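 As to activity, negative = inhibition: 0% = DMSO vehicle and full inhibition = artemisinin control.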 The conditions noted are these: P. falciparum in erythrocytes, SYBR Green DNA, 72 h. The gist of the method:
(§1)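 SYBR Green fluorescence of parasite DNA, read after lysis and overnight dark incubation, measured growth over 72 h in erythrocyte culture at 0.3% parasitemia and 2.5% hematocrit. Data normalised to DMSO and 0.29 uM artemisinin, with plate-drift correction.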
On the technique in general: Quantitative high-throughput screening tests each substance at several concentrations.

Assay [2] relates to 3D7. The assay is described as above. The conditions noted are these: P. falciparum in erythrocytes, SYBR Green DNA, 72 h; series mostly up to 28.7 µM. The gist of the method: as §1
Assay [3] has as its system 7G8. The description is as above. The following applies: P. falciparum in erythrocytes, SYBR Green DNA, 72 h; series mostly up to 28.7 µM. The gist of the method: as §1
For assay [4], the system named is AA1029. The assay is described as above. The following applies: P. falciparum in erythrocytes, SYBR Green DNA, 72 h; series mostly up to 28.7 µM. The essentials: as §1
Assay [5] relates to AS120. The assay is described as above. The following applies: P. falciparum in erythrocytes, SYBR Green DNA, 72 h; series mostly up to 28.7 µM. The essentials: as §1
The test system of assay [6] is ATS189. Described as above. The conditions noted are these: P. falciparum in erythrocytes, SYBR Green DNA, 72 h; series mostly up to 28.7 µM. The essentials:
as §1

Assay [7] deals with ATS95. The description is as above. The conditions noted are these: P. falciparum in erythrocytes, SYBR Green DNA, 72 h; series mostly up to 28.7 µM. The essentials: as §1
In assay [8] the test system is C2A. The description is as above. The following applies: P. falciparum in erythrocytes, SYBR Green DNA, 72 h; series mostly up to 28.7 µM. The gist of the method: as §1
Assay [9] relates to CP185. The assay is described as above. The following applies: P. falciparum in erythrocytes, SYBR Green DNA, 72 h; series mostly up to 28.7 µM. The essentials:
as §1

In assay [10] the test system is CP191. The description is as above. The following applies: P. falciparum in erythrocytes, SYBR Green DNA, 72 h; series mostly up to 28.7 µM. The gist of the method: as §1
For assay [11], the system named is CP192. The assay is described as above. The conditions noted are these: P. falciparum in erythrocytes, SYBR Green DNA, 72 h; series mostly up to 28.7 µM. The essentials:
as §1

In assay [12] the test system is CP194. The assay is described as above. The conditions noted are these: P. falciparum in erythrocytes, SYBR Green DNA, 72 h; series mostly up to 28.7 µM. The gist of the method:
as §1

The subject of assay [13] is CP203. Described as above. The following applies: P. falciparum in erythrocytes, SYBR Green DNA, 72 h; series mostly up to 28.7 µM. The gist of the method: as §1
Assay [14] concerns CP211. The assay is described as above. The conditions noted are these: P. falciparum in erythrocytes, SYBR Green DNA, 72 h; series mostly up to 28.7 µM. The essentials:
as §1

The subject of assay [15] is CP215. The description is as above. The conditions noted are these: P. falciparum in erythrocytes, SYBR Green DNA, 72 h; series mostly up to 28.7 µM. The essentials: as §1
In assay [16] the test system is CP217. The assay is described as above. The following applies: P. falciparum in erythrocytes, SYBR Green DNA, 72 h; series mostly up to 28.7 µM. The gist of the method: as §1
Assay [17] relates to CP237. The assay is described as above. The conditions noted are these: P. falciparum in erythrocytes, SYBR Green DNA, 72 h; series mostly up to 28.7 µM. The essentials:
as §1

Assay [18] concerns CP238. Described as above. The conditions noted are these: P. falciparum in erythrocytes, SYBR Green DNA, 72 h; series mostly up to 28.7 µM. The essentials:
as §1

For assay [19], the system named is CP201. Described as above. The following applies: P. falciparum in erythrocytes, SYBR Green DNA, 72 h; series mostly up to 28.7 µM. The essentials: as §1
[20] abbreviates: at 12.8 µM (top of the series), parasite line A.
The mark [21] stands for this setting: at 12.8 µM (top of the series), parasite line B.
The mark [22] stands for this setting: at 28.7 µM (top of the series), parasite line A.
Setting [23] is: at 28.7 µM (top of the series), parasite line B.
Potency is read from the fitted curve at half-maximal effect.

`CNCCc1ccccn1`: the activity, negative = inhibition in assay [1] (setting [20]) is 6.01%; in assay [1] (setting [21]) it was 8.04%. Besides, the Potency result in [2], in assay [3], in assay [4], in assay [5], in [6] and in [7] was “inactive” each time. Further, the Potency entry in assay [8], in assay [9], in [10], in [11], in [12] and in assay [13] was “inactive” each time. Besides, the Potency entry in assay [14], in assay [15], in assay [16], in [17] and in assay [18] was “inactive” each time.
`Nc1ccc(S(=O)(=O)Nc2cnc3ccccc3n2)cc1`: the activity, negative = inhibition in assay [1] (setting [22]) was -3.4%; in assay [1] (setting [23]) it was -11.6%. For the same molecule, the Potency entry in assay [2], in assay [3], in assay [4], in assay [5], in assay [6] and in assay [7] was “inactive” in each case. For the same molecule, the Potency result in assay [8], in assay [9], in [10], in assay [11], in assay [12] and in [19] was “inactive” each time. The Potency result in [13], in assay [14], in [16], in assay [17] and in assay [18] was “inactive” each time.
For `O=C(O)c1ccc(S(=O)(=O)N(Cl)Cl)cc1`, the activity, negative = inhibition in assay [1] (setting [22]) was -4.58%; in [1] (setting [23]) it was 5.75%. The Potency entry in assay [2], in assay [3], in assay [4], in [5], in assay [6] and in assay [7] was “inactive” throughout. For the same molecule, the Potency result in assay [8], in [9], in assay [10], in assay [11], in assay [12] and in assay [13] was “inactive” throughout. Moreover, the Potency entry in assay [14], in assay [15], in [16], in assay [17] and in [18] was “inactive” throughout.
With `NC(N)=NN=C(/C=C/c1ccc([N+](=O)[O-])o1)/C=C/c1ccc([N+](=O)[O-])o1`, the Potency is 7.08 µM (active) in [1] (parasite line A); 10 µM (active) in [1] (parasite line B); 2.24 µM (active) in assay [2]; 2.24 µM (active) in assay [3]; 10 µM (active) in [4]; 11.2 µM (active) in assay [5]. Further, the Potency in [7] was 10 µM (active); in [8], 12.6 µM (active); in assay [10], 10 µM (active); in [17], 3.55 µM (active).
For `O=C(O)C1(C(=O)O)CCC1.[NH2-].[NH2-].[Pt+2]`, the activity, negative = inhibition is -5.41% in [1] (setting [22]) and -0.756% in assay [1] (setting [23]). Moreover, the Potency entry in [2], in [4], in [5], in assay [6], in assay [7] and in assay [8] was “inactive” each time. The Potency result in assay [9], in assay [10], in [11], in [12], in [19] and in assay [13] was “inactive” in each case. Also, the Potency entry in assay [14], in assay [15], in [16] and in [18] was “inactive” each time. Moreover, the Potency in assay [3] is 14.1 µM (active).
Turning to `NCc1ccccc1Sc1ccccc1CO`, the activity, negative = inhibition in assay [1] (setting [22]) was 10.7%; in [1] (setting [23]) it was -5.68%. Moreover, the Potency entry in assay [2], in assay [6], in [8], in assay [9], in assay [10] and in assay [11] was “inactive” each time. In addition, the Potency result in assay [19], in [14], in assay [15], in assay [16] and in [18] was “inactive” in each case. For the same molecule, the figures for the Potency in assay [3] and in assay [17] were 11.2 µM (active) and 8.91 µM (active), respectively.
As to `CCOc1ccc(NC(C)=O)cc1`, the activity, negative = inhibition in assay [1] (setting [22]) was -9.23%; in assay [1] (setting [23]) it was 8.77%. The Potency result in [2], in [3], in assay [4], in assay [5], in assay [6] and in assay [7] was “inactive” throughout. The Potency entry in assay [8], in assay [9], in assay [10], in assay [11], in assay [12] and in assay [19] was “inactive” in each case. The Potency result in assay [13], in [14], in assay [16], in [17] and in assay [18] was “inactive” in each case.
In the case of `CN(Cc1ccc(C(C)(C)C)cc1)Cc1cccc2ccccc12`, the activity, negative = inhibition was -10% in assay [1] (setting [22]) and -26.9% in assay [1] (setting [23]). For the same molecule, the Potency result in [2], in [4], in [5], in [6], in assay [8] and in assay [9] was “inactive” each time. Besides, the Potency result in [11], in [12], in assay [19], in assay [13], in [14] and in assay [15] was “inactive” in each case. Moreover, the Potency entry in [16], in assay [17] and in assay [18] was “inactive” in each case. The Potency in assay [3] was 11.2 µM (active).
On to `O=C1C(=O)c2ccccc2C(O)=C1C1CCC(c2ccc(Cl)cc2)CC1` (centres undefined), for which the Potency in [1] (parasite line A) was 0.0014 µM (active); in assay [1] (parasite line B), 0.0032 µM (active); in assay [2], 0.0032 µM (active); in assay [3], 0.0011 µM (active); in assay [4] it was 0.0032 µM (active); in assay [5] it was 0.004 µM (active). For the same molecule, the Potency in [6] was 2.8 nM (active); in assay [7], 0.004 µM (active); in assay [8], 0.0079 µM (active); in assay [9] it was 3.5 nM (active); in [10], 0.0028 µM (active); in assay [11] it was 5.1 nM (active). The Potency was 5.7 nM (active) in assay [12]; 6.4 nM (active) in assay [19]; 6.4 nM (active) in assay [13]; 5.7 nM (active) in assay [14]; 1.4 nM (active) in assay [16]; 0.0011 µM (active) in [17]. Also, in assay [18], the Potency is 5 nM (active).
As for `CC[C@H](c1ccc(O)cc1)[C@@H](CC)c1ccc(O)cc1`, the activity, negative = inhibition in assay [1] (setting [20]) is -8.43%; in assay [1] (setting [21]) it was 3.18%. For the same molecule, the Potency entry in [2], in assay [3], in [4], in assay [5], in assay [6] and in assay [7] was “inactive” in each case. For the same molecule, the Potency result in assay [8], in assay [9], in assay [10], in assay [11], in assay [12] and in assay [19] was “inactive” in each case. The Potency entry in assay [13], in [15], in [16], in [17] and in assay [18] was “inactive” throughout.
Turning to `CC(=O)NC(=O)c1ccccc1O`, the values for the activity, negative = inhibition in assay [1] (setting [22]) and in assay [1] (setting [23]) were -1.16% and 7.59%, respectively. Further, the Potency result in assay [2], in assay [3], in [4], in assay [5], in [6] and in assay [7] was “inactive” throughout. Also, the Potency result in [8], in assay [9], in assay [10], in assay [11], in assay [12] and in assay [19] was “inactive” each time. Further, the Potency result in [13], in assay [15], in assay [16], in assay [17] and in [18] was “inactive” in each case.
As for `Cc1ncc(CO)c(C=O)c1O`, the activity, negative = inhibition is 0.609% in assay [1] (setting [22]) and 9.9% in [1] (setting [23]). In addition, the Potency entry in assay [2], in assay [3], in assay [4], in assay [5], in assay [6] and in assay [7] was “inactive” in each case. In addition, the Potency entry in assay [8], in assay [9], in assay [10], in assay [16], in [17] and in [18] was “inactive” throughout.
